# Laboratory results published in PubChem BioAssay (EPA / NIEHS).
# The source made the active and inactive calls. How the source made its calls, unless noted: active means hit-call score of the fitted dose curve at least 0.9, where 1 is the maximum; inactive means score below 0.9.
# Test system: not listed separately
# Assay: CCTE_Deisenroth_H295R-HTRF_384WELL_CTOX: Cytotoxicity Assessment in CCTE's H295R-HTRF Assay, Deisenroth Lab (AID 2284380; active means hit-call score of the fitted dose curve at least 0.9, where 1 is the maximum)
# Outline: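 H295R adrenocortical carcinoma cells plated 24 h, then exposed 48 h to nine-point series 0.001–100 uM final, triplicate, n=5. ATP measured by CellTiter-Glo 2.0 luminescence on same plates after medium collection; loss versus DMSO.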
row,Compound,outcome
1,CCSC(=O)N1CCCCCC1,inactive
2,CC(C)(C)C(=O)C(Oc1ccc(Cl)cc1)n1cncn1 (configuration not stated),inactive
3,CCCCC(C#N)(Cn1cncn1)c1ccc(Cl)cc1 (configuration not stated),inactive

# Test system: TTR (gene 7276)
# Assay: CCTE_GLTED_hTTR_0.125uM: CCTE's human Transthyretin (hTTR) Inhibition Assay, with 0.125uM TTR, Great Lakes Toxicology and Ecology Division (GLTED) Lab (AID 2284431);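 further: hits lower the fluorescence signal relative to DMSO baseline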
# Outline: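 TTR at 0.125uM incubated 2 h with test chemical; displacement of bound ANSA read by fluorescence (ex 380, em 475). Activity is signal loss versus DMSO baseline.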
row,Compound,AC50
1,N#Cc1c[nH]cc1-c1cccc2c1OC(F)(F)O2,0.5 µM (active)
2,COc1cc(Cl)c(OC)cc1Cl,4.26 µM (active)
3,O=C1C2CC=CCC2C(=O)N1SC(Cl)(Cl)Cl (configuration not stated),21.1 µM (active)
4,CCOc1nc(C(Cl)(Cl)Cl)ns1,5.26 µM (active)
5,CCOP(=O)(OCC)Oc1nc(Cl)c(Cl)cc1Cl,0.395 µM (active)
6,Cn1c(-c2ccccc2)cc(-c2ccccc2)[n+]1C,27.8 µM (active)
7,COP(=S)(OC)Oc1ccc([N+](=O)[O-])c(C)c1,8.85 µM (active)
8,CO/N=C(/C1=NOCCO1)c1ccccc1Oc1ncnc(Oc2ccccc2Cl)c1F,5.22 µM (active)
9,CC(C)NC(=O)N1CC(=O)N(c2cc(Cl)cc(Cl)c2)C1=O,2.51 µM (active)
